TEAD-YAP inh: TEAD-YAP interaction inhibition; HEK-TIYL cells, TEAD-Gal4/YAP UAS-luciferase luminescence; AID 1259422; inhibition, % at 9.12 µM; actives 1.4% (n = 640,000); in the data active = inhibition above about 32%;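 also: 0% = median of test compound wells and 100% = reference inhibitor wells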
MITF inh: inhibitors of human MITF | inhibition, % at 2.6 µM | AlphaScreen MITF homodimerization, bead proximity signal | actives 0.91% (n = 650,000) | AID 1259374 | O75030; in the data active = inhibition above about 50%;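 also: 0% = vehicle wells with protein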
GPR151 ag: activates the human receptor GPR151; Q8TDV0; PathHunter beta-arrestin GPR151 cells, luminescence; activation, % at 11.2 µM; actives 1% (n = 650,000); AID 1508602; in the data active = activation above about 4.9%;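 also: 0% = median of compound wells and 100% = cells with positive control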
FBW7 act: human FBW7 E3 ligase activation, primary screen. AlphaScreen FBW7–phospho-cyclin E peptide binding, activator screen. normalized activity (activation), % at 26.1 µM. actives 0.13% (n = 650,000); in the data active = normalized activity above about 1.9%;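 also: purified mutant Fbw7 with reduced substrate affinity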
Target sequence (Q969H0 whole entry, looked up): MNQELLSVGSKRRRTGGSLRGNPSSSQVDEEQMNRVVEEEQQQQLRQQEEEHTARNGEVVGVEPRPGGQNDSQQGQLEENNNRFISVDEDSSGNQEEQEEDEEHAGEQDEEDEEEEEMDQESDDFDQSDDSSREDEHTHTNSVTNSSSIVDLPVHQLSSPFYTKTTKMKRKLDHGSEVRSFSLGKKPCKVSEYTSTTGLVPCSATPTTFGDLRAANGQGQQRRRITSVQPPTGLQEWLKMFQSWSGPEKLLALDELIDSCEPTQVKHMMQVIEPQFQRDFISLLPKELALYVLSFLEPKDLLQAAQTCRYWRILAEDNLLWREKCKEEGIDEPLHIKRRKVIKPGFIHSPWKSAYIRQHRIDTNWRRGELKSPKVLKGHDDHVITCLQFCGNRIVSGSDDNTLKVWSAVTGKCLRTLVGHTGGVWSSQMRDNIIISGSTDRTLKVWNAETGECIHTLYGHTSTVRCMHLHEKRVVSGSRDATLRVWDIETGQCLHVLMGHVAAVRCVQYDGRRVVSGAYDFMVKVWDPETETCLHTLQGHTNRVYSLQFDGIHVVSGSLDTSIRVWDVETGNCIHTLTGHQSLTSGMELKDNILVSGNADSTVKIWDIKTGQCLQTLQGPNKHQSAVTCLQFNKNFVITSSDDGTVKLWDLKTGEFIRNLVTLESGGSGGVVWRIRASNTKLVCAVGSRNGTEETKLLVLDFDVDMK
GPR151 confirm: confirmation of human GPR151 activators. shares compounds with GPR151 ag. GPR151 PathHunter beta-arrestin cells, luminescence, 90 min; % of EA-reagent control over plate median. activation, % at 11.2 µM. 6,700 tested, under 10 active. AID 1508609;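 active = mean percent activation across replicates above the confirmation screen cutoff of 4.91%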
GPR119 counter: counter-screen for GPR151 activators: effect on human GPR119 | shares compounds with GPR151 ag | GPR119 PathHunter beta-arrestin cells, luminescence, 90 min; 0 = compound-well median, 100 = enzyme-acceptor control | activation, % at 11.2 µM | actives 0.3% (n = 6,700) | AID 1508611;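 active = mean percent activation in the counterscreen above 29.09%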;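 also: counterscreen on off-target GPR119 to flag nonselective hits from the GPR151 activator screen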
Active calls of the source: *; x = no result shown. Most compounds without a hit are left out; they make up all but 3.5% or so of the library.

SMILES | TEAD-YAP inh | MITF inh | GPR151 ag | FBW7 act | GPR151 confirm | GPR119 counter
CCC(C)NC(=O)C1=C(C)C(=O)OC12CCCCCC2 (stereo not given) | 8.4 | 15.4 | -1.3 | 0.4 | x | x
CC1(C)Cc2c(sc3ncnc(NNC(=O)c4ccccc4)c23)CO1 | 6.5 | -3.5 | 6.3* | -0.1 | 0.2 | 1.6
Cc1cc(S(=O)(=O)N2CCN(C)CC2)c(C)cc1Cl | -2.2 | -6.1 | 5.3* | -0.1 | 0.3 | -11.5
CC(=O)OC1(C/C(C)=N/O)C(=O)N(C)c2ccccc21 (stereo not given) | 0.4 | 4.9 | 1.1 | -0.1 | x | x
O=C1/C(=C\c2cccc([N+](=O)[O-])c2)SC(=S)N1N1C(=O)c2ccccc2C1=O | -9.9 | -6.3 | 5.0* | -0.1 | 0.3 | 10.2
NNC(=O)/C(=C\c1ccccc1)NC(=O)c1ccccc1 | 6.9 | -0.7 | 1.0 | 0.0 | x | x
O=C(Cc1cc(=O)[nH][nH]1)N/N=C/C=C/c1ccccc1 | 6.8 | 26.9 | 5.3* | -0.3 | -0.8 | 6.0
CC(=O)N1CCN(c2nc(C3CCCCC3)nc3sc(C)c(C)c23)CC1 | 8.0 | 8.0 | 0.0 | 0.0 | x | x
COc1ccc(Br)cc1C1=N/C(=C\c2cccc(OC)c2OC)C(=O)O1 | -7.8 | 18.6 | 6.8* | 0.0 | 0.5 | 8.8
COc1ccc(-c2nc(NCCc3ccc(O)cc3)nc(OC)n2)cn1 | -3.8 | 4.3 | 5.9* | 0.0 | -0.9 | -8.0
CCOC(=O)c1c(-c2ccc(C)cc2)csc1NC(=O)CC | 12.4 | -17.9 | 5.1* | 0.3 | -0.8 | -13.4
O=C(COC(=O)c1cccc(C(=O)OCC(=O)c2ccc(Br)cc2)c1)c1ccc(Br)cc1 | -5.1 | 4.4 | -0.6 | -0.1 | x | x
COc1ccc(/C=C/c2nc(-c3cccnc3)no2)cc1OC | -65.9 | -1.8 | 8.7* | 0.2 | -0.1 | -14.9
CCCc1nnc(SCc2ccc(Br)cc2)n1N | -8.0 | -0.5 | 8.4* | -0.1 | -0.6 | 10.2
Cc1noc(CNC(=O)c2ccc3ccccc3n2)n1 | -8.2 | 10.5 | 5.4* | 0.0 | 0.1 | -7.7
O=C(Cn1c(=O)oc2ccccc21)NCc1ccco1 | 3.2 | 17.2 | 5.3* | 0.0 | -1.1 | -0.4
COc1cc(NC(=O)CSc2ccc(C(=O)O)cn2)ccc1-n1cnnn1 | 9.6 | 7.6 | 8.2* | -0.1 | -0.2 | 2.6
O=C(O)CCCCCN1C(=O)/C(=C/c2ccc(O)cc2)SC1=S | 31.1 | 7.5 | -8.1 | 0.5 | x | x
Cc1ccc(NC(=O)C2CCCN2Sc2ccccc2[N+](=O)[O-])c(C)c1 (stereo not given) | 4.8 | 13.8 | 6.0* | 0.0 | 0.7 | 9.5
CCOC(=O)N/N=C/c1c2ccccc2cc2ccccc12 | 3.6 | -10.1 | 2.3 | -0.1 | x | x
Cc1ccc(CN2CCCC(C(=O)N3CCCCC3)C2)cc1 (stereo not given) | 5.9 | 34.0 | 1.4 | -0.1 | x | x
CC1=NN(c2ccccc2)C(=O)/C1=C/c1ccc(OCc2ccc(C)cc2)cc1 | -20.2 | 3.4 | -0.5 | -0.6 | x | x
O=C(CNC(=O)c1ccc(OC(F)F)cc1)OCC(=O)c1ccccc1F | 6.4 | 13.3 | -0.2 | 0.4 | x | x
COc1ccc(C2CC(=O)NC(SCC(=O)Nc3ccc(I)cc3)=C2C#N)cc1 (stereo not given) | -3.5 | -1.0 | 0.4 | -0.1 | x | x
CC1CCCN(C(=O)NC2(C(F)(F)F)Oc3ccccc3O2)C1 (stereo not given) | -15.1 | 7.3 | 5.7* | 0.2 | 1.0 | 6.8
SMILES | TEAD-YAP inh | MITF inh | GPR151 ag | FBW7 act | GPR151 confirm | GPR119 counter
CCC(C)(C)NC(=O)C1CCN(S(=O)(=O)c2ccc(F)cc2)CC1 | 0.0 | 0.5 | 0.0 | -0.2 | x | x
Cc1cc(I)ccc1NC(=O)Cc1ccccc1 | 4.3 | -1.5 | 6.1* | 0.0 | -0.4 | -0.5
O=C(c1n[nH]c(=O)c2ccccc12)N1CCCCCC1 | -0.3 | 17.1 | 5.6* | 0.1 | -0.5 | 6.0
O=C(NCc1ccc2c(c1)OCO2)c1ccc(Br)s1 | -2.2 | 2.5 | 6.2* | 0.1 | -0.1 | 4.5
COc1ccc(C(=O)Nc2cc(C(=O)N3CCN(c4ccccc4)CC3)ccc2N2CC3CC(C2)c2cccc(=O)n2C3)cc1 (stereo not given) | -2.1 | -7.4 | -0.2 | -0.1 | x | x
O=C(Nc1cccc(Cl)c1)c1ccc(=O)[nH]c1 | 4.1 | -2.5 | -2.8 | -0.1 | x | x
COc1cc(Nc2nc(N3CCN(Cc4ccc5c(c4)OCO5)CC3)nc3c2ncn3C(C)C)cc(OC)c1OC | 5.0 | 0.8 | -0.9 | 0.6 | x | x
Cc1ccc2c(NC(=O)c3ccc(Cl)cc3)noc2n1 | -30.4 | -6.2 | 7.1* | 0.1 | -0.4 | -9.7
O=C(NCc1ccccc1)c1ccccc1NS(=O)(=O)c1cccc([N+](=O)[O-])c1 | -2.1 | 1.6 | 4.9* | 0.1 | 1.4 | 12.9
c1ccc(CN2CCC(N3CCN(Cc4ccccc4)CC3)CC2)cc1 | 2.0 | 23.8 | -0.5 | 0.2 | x | x
Cc1cccc(N2CCN(C(=O)c3ccc4c(c3)NC(=O)c3ccccc3N4)CC2C)c1 (stereo not given) | -4.0 | 1.1 | 1.8 | -0.1 | x | x
CC1=C(C(=O)c2ccccc2)C2(C(=O)Nc3ccccc32)C(C#N)=C(N)O1 (stereo not given) | -1.8 | 0.5 | -0.2 | -0.2 | x | x
CCOc1ccccc1CN1CCC(C(=O)NC(C)CC)CC1 (stereo not given) | -2.0 | 40.1 | 0.5 | 0.6 | x | x
COCCCNC(NC(=O)Cc1ccccc1)C(Cl)(Cl)Cl (stereo not given) | 4.3 | -0.1 | -0.1 | -0.1 | x | x
O=C(N/N=C/c1c2ccccc2cc2ccccc12)C(=O)Nc1ccccc1F | -0.2 | 6.5 | 0.7 | 0.0 | x | x
Cc1ccc(C)c(CC(=O)Nc2nnc(Cc3ccc4c(c3)OCCO4)o2)c1 | -5.8 | 5.0 | 0.1 | -0.1 | x | x
CC(=O)Nc1cc(C(=O)O)cc(N)c1Cl | 0.5 | 15.9 | 5.5* | 0.5 | -0.6 | -1.9
O=C(N/N=C/c1cccc([N+](=O)[O-])c1)c1cc(O)c(O)c(O)c1 | -10.1 | 14.9 | 5.7* | -0.2 | 1.2 | 3.5
COc1ccc(Nc2nc(=S)[nH]c3cc(OC)c(OC)cc23)cc1OC | 7.9 | 3.1 | 6.6* | 0.0 | 0.5 | 9.3
O=C(Cc1cn(-c2ccc(Cl)nn2)c2ccccc12)NCCOc1ccccc1 | 2.4 | 5.5 | 6.9* | 0.1 | 0.5 | -2.1
COc1ccc(CN2CCCC(C(=O)N3CCCC3)C2)cc1 (stereo not given) | -1.1 | 44.9 | -1.9 | 0.0 | x | x
N#C/C(=C/c1ccccc1[N+](=O)[O-])c1ccc2c(c1)OCO2 | -8.4 | 5.8 | 5.7* | -0.1 | -0.2 | -12.9
COC1CCCC(C(=O)Nn2c(C3CC3)nc3cc(Cl)ccc3c2=O)C1 (stereo not given) | 17.3 | 11.3 | -0.9 | 0.4 | x | x
CC1=CC(C)(C)N(S(=O)(=O)c2ccc(C)cc2)c2ccc(Cl)cc21 | 27.3 | -5.7 | -0.1 | 0.0 | x | x
COc1ccc(C2=CC(c3cc(OC)c(OC)c(OC)c3)n3nnnc3N2)cc1 (stereo not given) | 61.4* | 16.0 | 7.3* | 0.3 | -0.2 | -9.6
O=S(=O)(c1cccc(-c2nnc(SCCOc3ccccc3)o2)c1)N1CCOCC1 | 1.0 | 10.2 | 6.5* | 0.2 | 0.0 | 8.9

Compound activity: PubChem BioAssay, The Scripps Research Institute Molecular Screening Center
